FEN1 inh: qHTS Assay for the Inhibitors of Human Flap endonuclease 1 (FEN1); P39748; Recombinant FEN1 flap cleavage, fluorescence, 15 min; Potency, µM (titrated, usually from 114 µM), most hits filed as inhibitors; actives 0.35% (n = 390,000); AID 588795, 2011; further: nearly all actives have a fitted effect of over 65% in size
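Enzyme 10 nM, 15 min RT preincubation with compound; start with substrate 50 nM final; reads at 0 and 15 min; qHTS titration, four-parameter Hill fit.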
Pol iota inh: qHTS for Inhibitors of Polymerase Iota; DNA polymerase iota (Homo sapiens), Q9UNA4; Pol iota fluorescent replication assay, 10 min; Potency, µM (highest dose often 115 µM), hits mostly inhibitors; actives 1% (n = 390,000)
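Fluorescent replication assay read twice, at 0 min and 10 min after adding 50 nM (final) substrate. Enzyme (10 nM) and compounds were first incubated 15 min at room temperature; enzyme-free buffer wells were negative controls.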
POLB inh: qHTS Assay for Inhibitors of DNA Polymerase Beta. P06746. Pol beta primer extension/strand displacement, fluorescence kinetic. Potency, µM (top dose mostly 114 µM), usual class: inhibitors. actives 1.3% (n = 340,000). AID 485314, 2010
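Reaction started by 50 nM substrate onto compound-treated Pol beta (10 nM, 15 min preincubation, room temperature); plates read at 0 min and 10 min. Normalized concentration-effect data fitted by four-parameter Hill equation.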
Pol kappa inh: qHTS for Inhibitors of Polymerase Kappa. AID 588579, 2011. actives 0.53% (n = 400,000). DNA polymerase kappa (Homo sapiens), Q9UBT6. Potency, µM (titrated, usually from 107 µM), most hits filed as inhibitors. purified Pol kappa, fluorescent DNA synthesis assay, 10 min
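Here, compound and 10 nM enzyme are combined for 15 min at room temperature; adding 50 nM substrate (final) starts DNA synthesis, tracked by fluorescence at 0 and 10 min against buffer-only wells.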
Pol eta inh: qHTS for Inhibitors of Polymerase Eta; actives 1.2% (n = 390,000); recombinant Pol eta, fluorescent DNA replication assay; Potency, µM (doses to about 114 µM), usual class: inhibitors
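Pol eta at 10 nM preincubated with compounds 15 min at room temperature; reaction started with fluorescent substrate (50 nM final) and read kinetically at 0 and 10 min.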
WRN helicase inh: qHTS for Inhibitors of WRN Helicase. Bifunctional 3'-5' exonuclease/ATP-dependent helicase WRN (Homo sapiens), Q14191. WRN helicase unwinding, fluorescent forked duplex, kinetic. actives 0.46% (n = 360,000). Potency, µM (top dose mostly 114 µM), actives largely listed as inhibitors. AID 651768, 2012; further: nearly all actives have a fitted effect of over 55% in size
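Kinetic red-fluorescence monitoring (525/598 nm) tracks WRN helicase activity after 100 nM fluorophore-quencher forked duplex and 2 mM ATP are added to 20 nM enzyme pretreated 15 min at room temperature with compound.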
Numbers stand for hits; n = inactive; u = inconclusive; x = no result given; [ ] = dose if it differs, or a comment. An excerpt weighted towards active compounds, which were near 2.4% of everything screened. The call rests on the fitted dose curve; in most records, active means well fitted curve in the direction sought with a large enough effect; inconclusive means small, poorly fitted or top-dose-only effect, or another doubt; inactive means no such curve, though single readings can be large; an effect the other way counts as inactive or inconclusive.

SMILES | FEN1 inh | Pol iota inh | POLB inh | Pol kappa inh | Pol eta inh | WRN helicase inh
COc1cc(-c2nnc(SCC(=O)c3ccc(C)cc3)o2)cc(OC)c1OC | n | n | n | n | n | n
CCOc1ccc(N2C(=O)c3n[nH]c(-c4cccs4)c3C2c2cccc(F)c2)cc1 (configuration not stated) | u | 13µM | n | n | x | x
c1coc(-c2ccc3nncn3c2)c1 | x | x | x | x | x | 18µM
Oc1ccc(Br)cc1C1C=C(c2ccc3c(c2)OCO3)NC(c2ccc(Br)cc2)N1 (configuration not stated) | n | u | x | n | x | x
O=C(Cc1cccc2ccccc12)N/N=C/c1ccc(F)cc1 | n | n | n | n | n | n
NC(=O)CSc1nnc(-c2ccco2)n1-c1ccccc1 | n | n | n | n | n | n
COc1ccc(-c2csc(C(C#N)=C(O)CSc3nccn3C)n2)cc1OC | n | 14µM | x | n | 45µM | u
OC[C@H]1OC(O)[C@H](O)[C@@H](O)[C@@H]1O (some centres not stated) | x | x | x | n | x | x
CCOc1ccc(/C=C/C(=O)c2cc(Br)ccc(=O)c2O)cc1 | 45µM | u | u | u | u | u
Cc1occc1C(=O)NCc1ccccc1 | n | n | n | n | n | n
COc1cc(OC)c2c(C)c(CC(=O)NCc3ccccc3OC)c(=O)oc2c1 | n | n | n | n | 28µM | x
Cc1ccc(CC2S/C(=C(/C#N)C(=O)NCc3ccco3)N(c3ccccc3)C2=O)cc1 (configuration not stated) | n | n | n | n | n | n
CC1=Nc2ccccc2/C1=C/c1sc(=S)n(-c2cccc(C(=O)O)c2)c1O | u | u | n | u | 35µM | u
O=C(O)CSC1=NS(=O)(=O)c2ccccc21 | u | 89µM | x | u | x | x
CC1(C)Cc2c(C#N)c(NCCc3ccccc3)nc(-c3ccco3)c2CO1 | n | 79µM | n | n | 89µM | n
N#CCC(=O)NN | x | x | x | n[19.4 µM] | x | x
C=C(C)[C@@H]1C2=CC(C(=O)OC)=C(C[C@@H](C(=C)C)[C@H]3O[C@H]3C3=C[C@H]1OC3=O)O2 | n | u | x | n | x | x
O=S(=O)(NC1=NCCCCC1)c1ccc2sc(NS(=O)(=O)c3ccc4ccccc4c3)nc2c1 | n | 11µM | n | n | u | n
Clc1cccc[n+]1CCc1ccccc1 | n | n | x | n | x | x
Cc1cc(=O)cc2oc3cc(N)c(-c4c(C)cc(O)cc4O)c(C)c3nc1-2 | x | x | x | 4.47µM | x | x
O=C(O)/C(=C\c1ccc(Cl)c([N+](=O)[O-])c1)c1ccc(S(=O)(=O)N2CCCCC2)s1 | n | u | u | n | 79.4µM | n[11.6 µM]
CC(=O)c1cccc(NC(=O)COC(=O)c2ccc(S(C)(=O)=O)c([N+](=O)[O-])c2)c1 | n | u | n | n | 79µM | n
COc1cc(/C=C2/C(=N)N3N=C(C)SC3=NC2=O)ccc1OS(=O)(=O)c1ccc(C)cc1 | n | u | n | n | n | n
NC(=O)C1=CN(C2OC(COP(=O)(O)OP(=O)(O)OC[C@H]3O[C@@H](n4cnc5c(N)ncnc54)[C@H](OP(=O)(O)O)[C@H]3O)C(O)C2O)C=CC1 (some centres not stated) | x | n | n | x | n | x
O=c1c2ccccc2nc(SCc2cc(=O)n3ccsc3n2)n1CCCO | x | x | 32µM | x | x | x
SMILES | FEN1 inh | Pol iota inh | POLB inh | Pol kappa inh | Pol eta inh | WRN helicase inh
O=C(C[n+]1ccc(CCSc2ccc(F)cc2)cc1)c1ccccc1 | 39.8µM | n | n | n | n | 39.8µM
COc1cccc(/C=C2/C(=O)NN(c3ccc(C)c(C)c3)C2=O)c1 | n | u | u | n | n | n
O=C(O)Cn1cnc2scc(-c3ccccc3)c2c1=O | n | n | n | n | n | n
Cc1cc(C(=O)O)ccc1-c1ccc(/C=C2\NC(=O)N(Cc3ccccc3Cl)C2=O)o1 | u | 5.6µM | 14µM | 22µM | 4.5µM | 50µM
O=C(COC(=O)c1ccc(Br)o1)Nc1ncc(Cl)cc1Cl | n | u | u | n | u | n
Cc1cc(C(=O)OCC(=O)Nc2sc3c(c2C#N)CCC(C)C3)c2ccccc2n1 (configuration not stated) | n | 56µM | 18µM | u | 79µM | n
COc1cc2nc(N3CCOCC3)nc(NC3CCN(C)CC3)c2cc1OC | u | n | x | n | x | x
O=C(CCCn1c(=O)c2cccn2c2ccccc21)Nc1cccc(Cl)c1 | n | n | 44.7µM | n | x | x
CCCC1=Nc2cc(C(=O)NC(C)c3ccccc3)ccc2Sc2ccc(C)cc21 (configuration not stated) | u | 89.1µM | n | u | n | x
C[C@H](Cc1nc2c(cnn2-c2ccccc2Cl)c(=O)[nH]1)C(F)(F)F | x | x | x | n | x | x
CCCCOC(=O)C1=C(C)NC(=O)NC1c1ccccc1 (configuration not stated) | n | n | n | n | n | n
O=C(CSc1nc(NS(=O)(=O)c2ccccc2)cc(=O)[nH]1)Nc1ccccc1Cl | n | n | u | n | n | n
CCN(c1ccc(C)cc1C)S(=O)(=O)c1nnc(NC(=O)C(C)C)s1 | n | n | n | n | n | n
Nc1cccc2c1C(=O)N(C(=O)/C=C/c1cccc(Br)c1)C2=O | n | 11µM | n | n | u | n
O=c1cc(/C=C/c2c(F)cccc2Cl)[nH]c2ccccc12 | n | n | n | n | 11.2µM | n
C#CCOCCOCCOCCNc1nc(N2CCN(C(=O)[C@H](CCC(=O)O)n3cc(C(N)[C@H](C)CC)nn3)CC2)nc(N2CCN(C(=O)[C@H](CCC(=O)O)n3cc(C(N)[C@H](C)CC)nn3)CC2)n1 (some centres not stated) | n | u | n | n | 25.1µM | n
NC(Cc1cc(I)c(Oc2ccc(O)c(I)c2)c(I)c1)C(=O)O (configuration not stated) | x | x | x | n | x | x
N#Cc1cccc(-c2nccc(-n3ccnc3)n2)c1 | x | x | x | n | x | x
COC(=O)c1ccc(NC(=O)CCc2nnc3ccc(NCc4ccco4)nn23)cc1 | n | 35.5µM | u | u | u | n[11.6 µM]
Cc1cc(C)c2c(=O)c(C#N)coc2c1 | u | u | 45µM | u | 50µM | 56µM
Cc1cc(C(=O)O)ccc1-c1ccc(/C=C2\SC(=O)N(CC(=O)Nc3ccc4c(c3)OCO4)C2=O)o1 | x | x | n | x | x | x

Assay outcomes: PubChem BioAssay, National Center for Advancing Translational Sciences (NCATS)
